C_diff_growth: C. difficile growth inhibitors, primary screen, HTS. Clostridium difficile clinical isolate growth, OD600, 24 h; active compounds read low. growth activity, negative = inhibition, % at 16 µg/mL (by protocol). 0.25% of 86,000 active;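 active means mean growth activity at or below -80% and every replicate also at or below -80%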;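 further: 0% = DMSO wells and -100% = levofloxacin 16 µg/mL wells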
Pf_Dd2_growth: P. falciparum Dd2 growth inhibitors, primary screen, SYBR Green fluorescence, single dose replicates; 72 h; active compounds read low; activity change, % at 10 µM; 2.3% of 94,000 active; AID 1159554, 2015; in the data active means activity change below about -80%
T_cruzi_growth-1: T. cruzi intracellular proliferation inhibitors, primary screen, cell-based, beta-gal Tulahuen parasites, NIH3T3 host, luminescence. T. cruzi beta-gal in NIH3T3, GalScreen luminescence, 90 h. inhibition, % at 8.34 µM. AID 624255, 2012. 5.9% of 77,000 active;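 active means mean inhibition above about 93%, with at least 55% of replicates each passing it, limit read from the data, passing the limit was not always enough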
T_cruzi_growth-2: T. cruzi intracellular proliferation inhibitors, confirmation, cell-based, NIH3T3 host, beta-gal parasite, luminescence, cherry-pick | 72% of 5,600 active | shares compounds with T_cruzi_growth-1 | inhibition, % at 8.35 µM | T. cruzi beta-gal in NIH3T3, GalScreen luminescence, 90 h;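 active means mean replicate inhibition above about 95% and at least 55% of replicates individually reaching it, limit read from the data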
T_cruzi_growth-3: inhibitors of intracellular T. cruzi replication, confirmation, NIH3T3 host cells, beta-gal parasites, cherry-pick, set 2. shares compounds with T_cruzi_growth-1. T. cruzi beta-gal in NIH3T3, GalScreen luminescence, 90 h. inhibition, % at 2.09 µM. 21% of 5,600 active;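 active means mean inhibition above about 95%, with at least 55% of replicates also reaching it, limit read from the data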;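 further: plate controls were neutral control median for no effect and positive control median for full effect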
3T3_cytotox: cytotoxicity in mouse NIH/3T3 fibroblasts, confirmation, cytotoxicity control for T. cruzi proliferation inhibitor project, cell-based, cherry-pick, single point; shares compounds with T_cruzi_growth-1; NIH/3T3 viability, CellTiter-Glo ATP luminescence, 90 h; cytotoxicity (signal decrease), % at 8.35 µM; 14% of 5,600 active; AID 651742, 2012;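 active means mean signal decrease across replicates above about 35% based on untreated-well scatter, with enough replicates individually passing, limit read from the data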;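 further: 0% = median of neutral control wells and 100% = median of positive control wells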
NIH3T3_tox_2: NIH/3T3 fibroblast cytotoxicity, confirmation, cytotoxicity control, cell-based, cherry-pick, single point, set 2 | NIH/3T3 viability, CellTiter-Glo ATP luminescence, 90 h | shares compounds with T_cruzi_growth-1 | 56% of 5,600 active | inhibition, % at 24.9 µM;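 active means mean loss of cell viability signal at or above a set limit, and enough replicates individually reaching it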;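 further: 0% = median of neutral control wells and 100% = median of positive control wells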
* = called active by the depositor; ? = inconclusive; . = not tested or not shown. Hits are enriched below; roughly 6.7% of the tested compounds scored in any of these assays.

SMILES C_diff_growth Pf_Dd2_growth T_cruzi_growth-1 T_cruzi_growth-2 T_cruzi_growth-3 3T3_cytotox NIH3T3_tox_2
C[C@@H]1CN([C@@H](C)CO)C(=O)c2cc(NS(=O)(=O)c3ccc(Cl)cc3)ccc2O[C@@H](C)CCCCO[C@H]1CN(C)CC1CCCCC1 -55 -45 108* 88 29 ? 102*
CNC(=O)C[C@@H]1CC[C@H]2[C@H](COc3ccc(NC(=O)c4cc(C)on4)cc3C(=O)N2C)O1 -3 16 29 . . . .
C[C@@H]1CN([C@@H](C)CO)S(=O)(=O)c2ccc(C#CC3CC3)cc2O[C@@H]1CN(C)C(=O)c1ccccc1 -3 -17 94 . . . .
C[C@H](CO)N1C[C@H](C)[C@@H](CN(C)Cc2ccncc2)Oc2cc(C#C[C@@H](C)O)ccc2S1(=O)=O 2 -27 75 . . . .
COCC#Cc1ccc([C@H]2[C@H]3CN(Cc4cncnc4)CCCCN3[C@H]2CO)cc1 -8 13 78 . . . .
C[C@H](CO)N1C[C@H](C)[C@H](CN(C)Cc2ccc3c(c2)OCO3)Oc2ccc(NC(=O)NC3CCCCC3)cc2C1=O 4 18 100* ? 97* 28 51*
COc1ccc(C#Cc2cnc3c(c2)C(=O)N([C@@H](C)CO)C[C@@H](C)[C@@H](CN(C)C(C)=O)O3)cc1 45 -29 . . . . .
COCC#Cc1cnc2c(c1)C(=O)N([C@@H](C)CO)C[C@@H](C)[C@H](CN(C)C(=O)C1CCC1)O2 -2 16 46 . . . .
CN(C)CC(=O)N1CC2(C1)[C@H](c1ccccc1)[C@@H](CO)N2S(=O)(=O)c1ccccc1 -4 -14 . . . . .
CCCNC(=O)Nc1ccc2c(c1)C(=O)N(C)C[C@H](OC)[C@@H](C)CN(C(=O)C1CCOCC1)[C@H](C)CO2 . -79 -18 . . . .
CC(C)CC#Cc1ccc2c(c1)O[C@H](CN(C)C(=O)Cc1ccncc1)[C@H](C)CN([C@@H](C)CO)S2(=O)=O 4 -35 101* 101* 53 -2 5
CCCNC(=O)[C@@H]1[C@@H](CO)[C@@H]2Cn3c(ccc(-c4ccccc4F)c3=O)[C@H]1N2CCC 0 5 11 . . . .
C[C@H](CO)N1C[C@H](C)[C@H](CN(C)CC2CCCCC2)OCCCC[C@H](C)Oc2ccc(NC(=O)Nc3ccc(F)cc3)cc2C1=O -9 -87* 115* 89 102* 118* 102*
C[C@H]1CCCCO[C@H](CN(C)C(=O)C2CCCCC2)[C@@H](C)CN([C@@H](C)CO)C(=O)c2cc(NS(=O)(=O)c3ccc(Cl)cc3)ccc2O1 6 -59 ? 104* 76 -37 99*
CCNC(=O)C[C@H]1CC[C@H](NC(=O)C2CCC2)[C@@H](CO)O1 -2 . . . . . .
COc1ccc(S(=O)(=O)Nc2ccc3c(c2)C(=O)N([C@H](C)CO)C[C@H](C)[C@H](CN(C)C(=O)Nc2ccccc2)OCCCC[C@H](C)O3)cc1 0 -46 99* 108* 37 -18 -19
COc1ccccc1C#Cc1cnc2c(c1)C(=O)N([C@@H](C)CO)C[C@@H](C)[C@@H](CN(C)C(=O)CC1CC1)O2 4 -39 59 . . . .
COc1cccc(S(=O)(=O)N(C)C[C@H]2OCc3ccccc3-c3c(n(C)c4ccccc34)C(=O)N([C@H](C)CO)C[C@H]2C)c1 -1 -43 0 . . . .
C[C@@H]1CCCCO[C@@H](CN(C)Cc2ccc(Cl)c(Cl)c2)[C@@H](C)CN([C@@H](C)CO)C(=O)c2cc(NS(=O)(=O)c3cccs3)ccc2O1 10 -42 ? 97* 71 -56 51*
Cc1noc(C)c1NC(=O)N(C)C[C@@H]1OCCCC[C@H](C)Oc2ccc(NS(C)(=O)=O)cc2C(=O)N([C@@H](C)CO)C[C@@H]1C 1 -8 30 . . . .
